HSF1 inhib: HSF1 inhibition; NIH3T3-HGL HSE-luciferase, MG132-induced, luminescence 8 h; hits give low values; activity change, negative = inhibition, % at 7.5 µM (by protocol); actives 0.77% (n = 300,000);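 active means more than half of replicate wells show activity change below -50%, luminescence cut by over half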;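 further: luciferase reports HSF-1 transcriptional activity via heat shock element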
aDG glyco act: alpha-DG glycosylation activation; Pro5-aDG cells, alpha-DG glycosylation AlphaScreen (IIH6); 0% Pro5, 100% B10-LARGE cell signal; activation, % at 10 µM; actives 0.22% (n = 360,000); AID 624168;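 active means activation of at least 8% versus controls, or a plate z-score of at least 8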;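 further: Pro5 are CHO cells carrying HIG-tagged alpha-DG that lacks glycosylation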
HSF-1 act: increases HSF-1 driven luciferase reporter signal; NIH3T3-HGL HSF-1 luciferase reporter, MG132, 8 h; 100% = twice DMSO control signal; activation, % at 9 µM; actives 1.7% (n = 300,000);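 active means mean replicate activation of at least 50% with a set share of replicates each reaching 50%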
NPR2 activator: GC-B (human) receptor activation; P20594; HEK293-GC-B cells, CNP EC30, cGMP TR-FRET; 0% at EC30 CNP, 100% saturating CNP; activation, % at 10 µM; actives 0.11% (n = 370,000);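 active means activation at 10 µM reaching about 35% in either raw or pattern-adjusted values, limit read from the data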
GC-A act: GC-A (human) enzyme activation | HEK293 GC-A cells, cGMP TR-FRET, EC30 ANP; 0% at EC30 ANP, 100% saturating ANP | activation, % at 10 µM | actives 0.14% (n = 370,000) | AID 1671463; in the data active means activation above about 40%
Dyrk1A ADPGlo: Dyrk1A (rat) kinase inhibition | ADP-Glo luminescence, NFATc1 peptide | inhibition, % at 12.5 µM | actives 0.43% (n = 310,000) | AID 504441; in the data active means inhibition above about 50%
A number is an active result; 0 = inactive; - = no result given; ! = not confirmed by another sample. An excerpt weighted towards active compounds, which were near 2.5% of everything screened.

SMILES | HSF1 inhib | aDG glyco act | HSF-1 act | NPR2 activator | GC-A act | Dyrk1A ADPGlo
CC(C)NCC(O)COCc1ccc(Cl)cc1 (stereo unspecified) | 0 | 0 | 53 | 0 | 0 | -
CCC(=O)N(Cc1cc(=O)[nH]c2ccccc12)c1ccccc1 | 0 | 0 | 0 | 0 | 0 | 0
COc1cccc(OCCCOc2ccc([N+](=O)[O-])cc2Cl)c1 | 0 | 0 | 0 | 0 | 0 | 0
COc1ccccc1OCC(=O)Nc1ccc(S(=O)(=O)N2CCCC2)cc1 | -62 | 0 | 0 | 0 | 0 | 0
Oc1cccnc1Sc1cccc(C(F)(F)F)c1 | 0 | 0 | 85.7 | 0 | 0 | 0
O=c1[nH]cnc(O)c1N=Nc1ccccc1 | 0 | 0 | 0 | 0 | 0 | 0
C/C(=N\NS(=O)(=O)c1ccc(C)c([N+](=O)[O-])c1)c1cc2ccccc2o1 | 0 | 0 | 0 | 0 | 0 | 0
CCn1cnc2c1c(=O)n(Cc1csc(-c3ccccc3)n1)c(=O)n2Cc1ccccc1 | 0 | 0 | 0 | 51 | 0 | -
Cc1csc2nc(O)c(C(=O)NC3CCCCC3)c(=O)n12 | 0 | 0 | 0 | 0 | 0 | 0
C/C(CC(=O)Nc1ccc(N(C)C)cc1)=N\NC(=O)c1ccncc1 | 0 | 0 | 0 | 0 | 0 | 0
Fc1ccccc1N1CCN(Cc2nc(-c3ccccc3)no2)CC1 | 0 | 0 | 0 | 0 | 0 | 0
O=C(CSc1nnc(COc2ccc3c(c2)CCCC3)o1)Nc1ccc(F)cc1 | -58.0 | 0 | 0 | 0 | 0 | 0
CCOc1ccc(NC(=O)c2cccnc2SC)cc1 | 0 | 0 | 0 | 0 | 0 | 0
CC(C)c1onc(C(=O)N(C)Cc2ccccc2)c1[N+](=O)[O-] | 0 | 0 | 0 | 0 | 0 | 0
O=C(OC1CCOC1=O)c1cc(-c2cccs2)nc2ccccc12 (stereo unspecified) | 0 | 0 | 0 | 0 | 51 | 0
O=C(O)c1cccc(-c2ccc(/C=N/Nc3nn[nH]n3)o2)c1 | 0 | 0 | 0 | 0 | 0 | 0
Cc1ccc(-c2[nH]c(-c3ccccc3)nc2SCC(=O)NCC2CCCO2)cc1 (stereo unspecified) | 0 | 0 | 0 | 0 | 0 | 0
COc1cc(NC(=S)NC(C)(C)C)c(OC)cc1Cl | 0 | 0 | 63 | 0 | 0 | 0
Cc1ccc(CN2CCN(Cc3cc4ccccc4o3)CC2CCO)cc1 (stereo unspecified) | -75 | 0 | 0 | 0 | 0 | -
O=C1c2cc([N+](=O)[O-])cc3cc([N+](=O)[O-])cc(c23)C(=O)N1c1ccccn1 | 0 | 0 | 123.9 | 0 | 0 | 0
COc1cc(/C=C(/C(=O)c2cccs2)c2nc3ccccc3[nH]2)ccc1O | 0 | 0 | 82 | 0 | 0 | 0
Nc1nn(-c2ccccc2)c(N)c1N=Nc1ccccc1 | 0 | 0 | 0 | 0 | 0 | 0
CC(C)(CNC(=O)c1ccc(NS(=O)(=O)c2ccc(Br)cc2)cc1)N1CCOCC1 | 0 | 0 | 0 | 0 | 0 | 0
Cc1ccc(S(=O)(=O)c2c(N)n(CCC(C)C)c3nc4ccccc4nc23)cc1 | 0 | 0 | 109 | 0 | 0 | 0
CCOC(=O)N/N=C1\CCS(=O)(=O)c2ccc(Cl)cc21 | - | 0 | - | 0 | 0 | 0
SMILES | HSF1 inhib | aDG glyco act | HSF-1 act | NPR2 activator | GC-A act | Dyrk1A ADPGlo
Cc1nonc1OCC(C)(COc1nonc1C)NC(=O)c1ccc(Cl)cc1 | 0 | 0 | 0 | 0 | 0 | 0
O=C(CCCNC(=O)/C(=C\c1ccccc1F)NC(=O)c1ccccc1)OCc1ccccc1 | -56 | 0 | 0 | 0 | 0 | 0
COc1cc(OC)cc(-c2nnc(SCC(=O)N(C(C)C)C(C)C)o2)c1 | 0 | 0 | 0 | 0 | 0 | 0
CCc1cccc(NC(=O)c2sc3nc4n(c(=O)c3c2C)CCC4)c1 | 0 | 0 | 55 | 0 | 0 | 0
O=C(/C=C/c1ccc(O)c(O)c1)NC(=O)c1ccccc1O | 0 | 0 | 0 | 0 | 0 | 0
Cc1cnc(C(=O)N2CCCC(C(=O)c3ccc(Cl)cc3C)C2)cn1 (stereo unspecified) | 0 | 0 | 0 | 0 | 0 | 0
CC12C=CC(C)(C3C(=O)NC(=O)C31)C1C3C(=O)NC(=O)C3C12 (stereo unspecified) | - | - | - | 0 | 0 | -
CCOC(=O)c1ccc(CC(=O)c2ccc(O)c(O)c2O)o1 | 0 | 0 | 0 | 0 | 0 | 0
O=C(Cc1ccccc1F)Nc1ccc(S(=O)(=O)N2CCCCC2)cc1 | -65 | 0 | 0 | 0 | 0 | 0
CCOC(=O)C1C2C=CC3(CN(Cc4cccs4)C(=O)C13)O2 (stereo unspecified) | 0 | 0 | 0 | 0 | 0 | 0
O=C(c1ccccn1)c1ccc2ccccc2n1 | 0 | 0 | 59 | 0 | 0 | -
Cc1ccc2nc(SCC(=O)NCc3ccc(F)cc3)[nH]c2c1 | 0 | 0 | 64.7 | 0 | 0 | 0
CCC(C)NC(=O)c1cn(CC)c2ccc(S(=O)(=O)N3CCCCCC3)cc2c1=O (stereo unspecified) | 0 | 0 | 0 | 0 | 0 | 0
Cc1nc2c(cc1C(=O)N/N=C/c1ccc(O)c(O)c1)c(=O)n(C)c(=O)n2C | -73 | 0 | 0 | 0 | 0 | 0
COCCN(C(=O)c1csnn1)C(C(=O)NC1CCCC1)c1ccccc1F (stereo unspecified) | 0 | 0 | 0 | 0 | 0 | 0
Cc1ccsc1/C=C/C1=NCCCN1C | -61 | 0 | 0 | 0 | 0 | 0
COC(=O)[C@@]12C[C@@H](CC(=O)NCc3cccs3)C(=O)N(Cc3cccc4ccccc34)C1=CCC(C)(C)C2 | - | 0 | - | 0 | 0 | -
Cc1nc(C)c(/C(O)=C/c2nc3ccc([N+](=O)[O-])cc3oc2=O)o1 | 0 | - | 0 | - | - | -
COCCCN1C(=O)[C@H](CC(=O)N2CCN(C(=O)c3ccco3)CC2)[C@]2(C(=O)OC)CCCCC=C12 | - | - | - | 0 | 0 | -
Oc1ccc(-c2csc(Nc3ncccn3)n2)cc1O | 0 | 0 | 89 | 0 | 0 | 0
Cc1c(Cl)ccc2sc(NC(=O)CN3C(=O)c4ccccc4C3=O)nc12 | 0 | 0 | 0 | 0 | 0 | 0
Cc1ccc(NC2=CC(=O)C(=O)c3ccccc32)cc1 | 0 | 0 | 79.8 | 0 | 0 | 0
CCOC(=O)c1c(NC(=O)CNCCO)sc(C)c1C | 0 | 0 | 0 | 0 | 0 | 0
CC1(C)CC(=O)c2c(O)cc(OCc3ccc([N+](=O)[O-])cc3)cc2O1 | 0 | 0 | 95 | 0 | 0 | 0
O=C(NC(=S)N1CCc2ccccc21)c1ccccc1Br | 0 | 0 | 57.4 | 0 | 0 | 0
SMILES | HSF1 inhib | aDG glyco act | HSF-1 act | NPR2 activator | GC-A act | Dyrk1A ADPGlo
C=CCOc1ccc(C2C(C(=O)c3ccc(C)o3)=C(O)C(=O)N2Cc2cccnc2)cc1 (stereo unspecified) | 0 | 0 | 0 | 0 | 0 | 0
COc1ccc(NC(=O)/C(Cl)=C(/Cl)S(=O)Cc2ccccc2)cn1 (stereo unspecified) | -93 | 0 | 0 | 0 | 0 | 0
O=C(CSc1ncnc2ccccc12)c1cccs1 | 0 | 0 | 59.9 | 0 | 0 | 0
COc1ccccc1OCCCOc1ccc([N+](=O)[O-])cc1Cl | 0 | 0 | 65 | 0 | 0 | 0
Cc1c(Cl)cccc1NC(=O)CSc1nc2c(c(=O)[nH]1)CCCC2 | 0 | - | 60 | - | - | -
Cc1csc(SCC(=O)N(C)C2CCS(=O)(=O)C2)n1 (stereo unspecified) | - | 0 | - | 90 | 0 | 0

Source: PubChem
